In the library only some 2% were active in any assay of this set; here they are far more common.
CTSL1 counter = blocks F. hepatica cathepsin L1 in PFM18AAP counter-screen; recombinant F. hepatica cathepsin L1, Z-Leu-Arg-MCA fluorescence; inhibition, % at 5.96 µM; 300,000 tested, 0.49% active;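 active = inhibition above the mean of all tested compounds plus 3 SD, set per screening campaign, cut at about 17% in these data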
NALP1 inh = inhibitors of NALP1 inflammasome in yeast. 280,000 tested, 0.61% active. S. cerevisiae NALP1/ASC/caspase-1 growth, X-gal OD620, 72 h. AID 2071. inhibition, % at 10 µM; in the data active = inhibition mostly above about 24%, no sharp cut-off; inactive = mostly below about 32%
A3A deaminase = human APOBEC3A DNA deaminase inhibition; P31941; recombinant A3A, FAM/TAMRA ssDNA deamination fluorescence; 330,000 tested, 0.41% active; inhibition, % at 20 µM;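 active = at least 40% inhibition at 20 µM here, with at most 30% in a related deaminase screen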
Target sequence (P31941 whole entry, looked up): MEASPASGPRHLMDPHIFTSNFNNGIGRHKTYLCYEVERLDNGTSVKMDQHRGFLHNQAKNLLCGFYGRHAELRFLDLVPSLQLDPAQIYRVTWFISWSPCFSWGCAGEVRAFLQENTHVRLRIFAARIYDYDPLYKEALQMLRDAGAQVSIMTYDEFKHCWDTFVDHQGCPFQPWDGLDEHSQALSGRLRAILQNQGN
APOBEC3G inh = inhibitors of human APOBEC3G DNA deaminase; Q9HC16; recombinant A3G, ssDNA deamination FAM/TAMRA fluorescence; inhibition, % at 20 µM; 330,000 tested, 0.28% active; AID 493012;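 active = inhibition of at least 40% at 20 µM, with no more than 30% in the related APOBEC3A deaminase screen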
HGIII-sPLA2 inh = Blocks human group III sPLA2 activity; Q9NZ20; QFRET BODIPY PC-A2 liposome hydrolysis, fluorescence; inhibition, % at 12.2 µM; 370,000 tested, 0.56% active; AID 743126;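 active = inhibition above mean plus 3 SD of compounds lying within the high and low control bounds, cut at about 19% in these data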
Target sequence (Q9NZ20 whole entry, looked up): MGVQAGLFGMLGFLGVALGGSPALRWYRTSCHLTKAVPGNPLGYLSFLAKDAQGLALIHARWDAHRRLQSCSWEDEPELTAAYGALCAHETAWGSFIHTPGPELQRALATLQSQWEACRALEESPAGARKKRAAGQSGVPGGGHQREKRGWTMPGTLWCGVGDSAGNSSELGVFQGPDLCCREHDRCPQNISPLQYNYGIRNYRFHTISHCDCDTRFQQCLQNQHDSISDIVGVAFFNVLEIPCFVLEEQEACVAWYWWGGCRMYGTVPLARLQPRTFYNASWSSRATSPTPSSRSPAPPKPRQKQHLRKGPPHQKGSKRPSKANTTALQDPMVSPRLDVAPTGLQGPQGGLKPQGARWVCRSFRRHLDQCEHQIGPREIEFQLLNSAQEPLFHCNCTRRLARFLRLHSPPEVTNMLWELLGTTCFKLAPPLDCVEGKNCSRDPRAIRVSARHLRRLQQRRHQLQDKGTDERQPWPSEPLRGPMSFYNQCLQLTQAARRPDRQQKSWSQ
A3A conf = APOBEC3A (human) deaminase inhibition, confirmed; 1,400 tested, 63% active; inhibition, % at 20 µM; shares compounds with A3A deaminase; recombinant A3A, ssDNA deaminase UDG fluorescence assay;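 active = inhibition reaching a set limit, 80% of the first screen's cutoff, at 20 µM in any replicate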
UDG A3A counter = inhibits UDG, flagging false APOBEC3A inhibitors | shares compounds with A3A deaminase | UDG counterscreen, FAM/TAMRA uracil oligo fluorescence | inhibition, % at 20 µM | 1,000 tested, under 10 active | AID 504714; call rule not given here
Of the large screens only hits and unclear results are named; the others gave an inactive call (follow-up assays come after a bar, where shown).

COc1ccc(CNCCC(c2ccccc2)c2ccc3c(c2)OCO3)cc1 (stereo not given)	NALP1 inh 27
CCCCCC(=O)Nc1cccc(C2=NOC3(C2)C[C@H](C(N)=O)N(C(=O)CC#N)C3)c1 (stereo not given in full)	none (no result: CTSL1 counter, A3A deaminase, APOBEC3G inh, HGIII-sPLA2 inh)
CCOC(=O)c1[nH]c2ccc(OC)cc2c1NC(=O)CCN1CCC(C)CC1	A3A deaminase 49.2 | A3A conf inactive
COc1ccc(C2c3c(ncn(Cc4ccco4)c3=N)Oc3ccc4ccccc4c32)cc1 (stereo not given)	none
CC(C)[C@H](NC(=O)c1ccco1)C(=O)OCc1cc(=O)n2c(n1)sc1ccccc12	A3A deaminase 62.7 | A3A conf 39.4 | UDG A3A counter inactive
COC(=O)C1CN(C2CC2)CCS(=O)(=O)N1Cc1cn(Cc2ccc(C)cc2)nn1 (stereo not given)	none (no result: CTSL1 counter, NALP1 inh, A3A deaminase, APOBEC3G inh)
Cc1ccc(/C=C2/SC(=Nc3ccc(F)cc3)NC2=O)s1	A3A deaminase 50.8 | A3A conf 63.1 | UDG A3A counter inactive
CC(C[N+](C)(C)C)OC(=O)C1(c2ccccc2)CCCC1 (stereo not given)	A3A deaminase 44 | A3A conf 66 | UDG A3A counter inactive
CCCC#Cc1ccc(CC[C@H]2O[C@H]3CC[C@@H](CO)O[C@H]3C[C@H]2NC(=O)CN2CCOCC2)cc1	none (no result: CTSL1 counter, NALP1 inh, A3A deaminase, APOBEC3G inh)
Cc1ccc(OC(C)C(=O)Nc2ccc3c(c2)n(C)c(=O)n3C)c(C)c1 (stereo not given)	A3A deaminase 84.4 (no result: CTSL1 counter) | A3A conf inactive
CN(C[C@H](Cc1ccccc1)N(C[C@H](Cc1ccccc1)N(CCC(C)(C)C)N=O)N=O)N=O	A3A deaminase 98 | A3A conf inactive | UDG A3A counter inactive
O=C(CSc1c[nH]c2ccccc12)NC1CCCC1	none
Cc1cc(C)n2c(SCC(=O)Nc3cc(S(=O)(=O)N(C)C)ccc3C)nnc2n1	A3A deaminase 40.1 (no result: CTSL1 counter, NALP1 inh) | A3A conf inactive
Cc1cccc(NC(=O)/C(C#N)=C\c2cn(CC(=O)O)c3ccccc23)c1	A3A deaminase 53 | A3A conf inactive
COn1c(-c2ccccc2)nc2c1CCc1nonc1-2	A3A deaminase 54.0 (no result: HGIII-sPLA2 inh) | A3A conf inactive | UDG A3A counter inactive
C=CCn1c(CNC(=O)c2cccs2)nnc1SCC(=O)Nc1ccc(C(=O)O)cc1	A3A deaminase 48.5 | A3A conf inactive
CC(C)C(=O)N1CCN(c2ccc([N+](=O)[O-])cc2Cl)CC1	A3A deaminase 55 | A3A conf 17 | UDG A3A counter inactive
COc1ccc(-c2oc(NC(=O)CSc3nncn3C)c(C#N)c2-c2ccc(OC)cc2)cc1	CTSL1 counter 30
C[C@H]1[C@H](c2ccccc2)OC(O)([C@H](Cc2ccccc2)NC(=O)OC(C)(C)C)CN1C (stereo not given in full)	none (no result: CTSL1 counter, NALP1 inh, A3A deaminase, APOBEC3G inh)
COc1ccc(C(=O)NC(C)c2nnc(SCc3ccc(Cl)c(Cl)c3)n2C)cc1 (stereo not given)	A3A deaminase 57 | A3A conf 60 | UDG A3A counter inactive
O=C(Cc1ccccc1)NC1CCCc2c1cnn2-c1ccc(F)cc1F (stereo not given)	none (no result: CTSL1 counter, NALP1 inh, A3A deaminase, APOBEC3G inh)
O=C(CSc1ccccn1)N1CCc2ccccc21	A3A deaminase 66 | A3A conf inactive
COc1cc(/C=C/C(=O)OC(C)C(=O)Nc2ccc(Cl)cn2)ccc1OC(F)F (stereo not given)	none (no result: CTSL1 counter, NALP1 inh)
O=S(=O)(c1cccc(Cl)c1)N1CCN(S(=O)(=O)c2ccc3c(c2)OCCO3)CC1	none (no result: CTSL1 counter, NALP1 inh)
CCc1cc2c(SCC(=O)O)ncnc2s1	none
CCN(CC)S(=O)(=O)c1ccc2nnn(OCC(=O)Nc3cccc(C#N)c3)c2c1	CTSL1 counter 81
CCOc1ccc(C(=O)C(CCC(CN(C)C)C(=O)c2ccc(OCC)cc2)CN(C)C)cc1 (stereo not given)	NALP1 inh 47.6 (no result: CTSL1 counter, A3A deaminase, APOBEC3G inh)
CC(NC(=O)CSc1nnc(CC(=O)Nc2ccc(Cl)c(Cl)c2)n1C)c1ccccc1 (stereo not given)	A3A deaminase 46.9 | A3A conf 47.9
O=C(C1=C[C@H](c2csc3ccccc23)C[C@H](OCCCCO)O1)N1CCN(Cc2ccccc2)CC1	NALP1 inh 30
O=C(CNC(=O)C1CCCCC1)OCc1cc(=O)oc2ccc3ccccc3c12	CTSL1 counter 28.9
CC(C)CCN1C(=O)COc2ccccc2C1c1nnnn1-c1ccc2c(c1)OCCO2 (stereo not given)	none (no result: CTSL1 counter, NALP1 inh, A3A deaminase, APOBEC3G inh)
O=C(CNC(=O)C1CCCCC1)OCC(=O)c1ccc(Br)cc1	none (no result: CTSL1 counter)
O=C(OCc1cc(=O)n2c(n1)sc1ccccc12)c1ccc(O)cc1O	A3A deaminase 61.5 | A3A conf 22.8 | UDG A3A counter inactive
COC(=O)C1CN(Cc2cn(Cc3ccccc3)nn2)CCS(=O)(=O)N1Cc1ccc(Cl)cc1 (stereo not given)	none (no result: CTSL1 counter, NALP1 inh, A3A deaminase, APOBEC3G inh)
Cc1cc(C(=O)O[C@@H]2CCC[C@]3(C(=O)N(Cc4ccccc4)c4ccccc43)[C@H]2NC(=O)CCc2ccccc2)no1	none (no result: CTSL1 counter, NALP1 inh, A3A deaminase, APOBEC3G inh)
CN(C(=O)/C=C/c1ccco1)c1ccccc1C(=O)O	A3A deaminase 44 | A3A conf 22 | UDG A3A counter inactive
Cc1ccc2c(c1)S/C(=C/c1ccc[n+](CCO)c1)N2C	A3A deaminase 56 | A3A conf 88 | UDG A3A counter inactive
N#C/C(=C/c1cn(CC(=O)O)c2ccccc12)C(=O)Nc1ccccc1	none
Cc1ccc(CSc2nnc(-c3n[nH]c4c3CCC4)n2N)cc1	none (no result: CTSL1 counter, NALP1 inh, A3A deaminase, APOBEC3G inh)
C[C@@H]1CN([C@@H](C)CO)C(=O)CCCn2nncc2CO[C@H]1CN(C)CC1CCCCC1	none (no result: CTSL1 counter, NALP1 inh, A3A deaminase, APOBEC3G inh)
C=CCOc1ccc(C(=O)Nc2ccccc2C(=O)NCc2cccnc2)cc1	A3A deaminase 43 | A3A conf 34 | UDG A3A counter inactive
C[C@@H]1CN([C@@H](C)CO)S(=O)(=O)c2ccc(Br)cc2O[C@@H]1CN(C)Cc1ccc2c(c1)OCO2	none (no result: CTSL1 counter, NALP1 inh, A3A deaminase, APOBEC3G inh)
CCC(C)c1ccccc1NC(=O)c1cccc(-n2cnnn2)c1 (stereo not given)	A3A deaminase 52 (no result: CTSL1 counter, NALP1 inh) | A3A conf 34 | UDG A3A counter inactive
O=C(Cc1ccc(S(=O)(=O)N2CCOCC2)s1)Nc1nc2c(s1)CCCC2	A3A deaminase 77.6 | A3A conf 73.0 | UDG A3A counter inactive
CC(=O)N1CCN(c2cc(C)nc3nc(C)nn23)CC1	none (no result: CTSL1 counter, NALP1 inh, A3A deaminase, APOBEC3G inh)
CCN(CC)CCNC(=O)c1ccc(NC(=O)C2CC(=O)N(c3ccc4c(c3)OCCO4)C2)cc1 (stereo not given)	A3A deaminase 48.1 (no result: NALP1 inh, HGIII-sPLA2 inh) | A3A conf 51.8 | UDG A3A counter inactive
COC(=O)C1=C(C)N(C)C(=NCc2ccc(OC)cc2)NC1c1ccccc1C(F)(F)F (stereo not given)	none (no result: CTSL1 counter, NALP1 inh, A3A deaminase, APOBEC3G inh)
COc1ccc(Cl)cc1NC(=O)c1cccc(-n2cnnn2)c1	A3A deaminase 48 (no result: CTSL1 counter, NALP1 inh) | A3A conf inactive | UDG A3A counter inactive
C[C@@H]1CN([C@@H](C)CO)C(=O)CCCn2cc(nn2)CO[C@H]1CN(C)C(=O)c1ccc(N2CCN(C)CC2)cc1	none (no result: CTSL1 counter, NALP1 inh, A3A deaminase, APOBEC3G inh)

High-throughput results as filed in PubChem.
